Only a sample is shown.
aSyn UTR act: Activators working through SNCA 5'UTR binding (MLPCN); alpha-synuclein 5'UTR reporter, activators screen; activity score, % (tested at 7.5 µM), hits read low; actives 7.1% (n = 300,000); in the data active = activity score below about -60%
Large screens that a line does not name were inactive.

COc1ccccc1C(=O)Nc1nnc(CCc2ccccc2)s1	aSyn UTR act -213
CCC(=O)C1CCCN(C(=O)CCc2nnc(C3(c4ccc(Cl)cc4)CCC3)o2)C1 (configuration not stated)	aSyn UTR act -62.1
Cc1ccccc1NC(=O)COc1ccc2c(c1)OC(C)(C)CC2=O	aSyn UTR act -87.7
CC(C)(C)NC(=O)COc1ccc(-c2ccccc2)cc1	aSyn UTR act -110.5
COc1ccc(C2C=C(C)Nc3ncnn32)cc1 (configuration not stated)	aSyn UTR act -154
Cc1ccc2nc(-c3ccc(NC(=O)COCC(=O)O)cc3)sc2c1	aSyn UTR act -96.0
O=C(CCNc1cc(Cl)cc(Cl)c1)c1cccs1	aSyn UTR act -94
CN(C)C(=O)c1cc(C(=O)c2ccc(C(F)(F)F)cc2F)c[nH]1	aSyn UTR act -68
COc1ccc(-c2cc(=O)c3cc(O)ccc3o2)cc1	aSyn UTR act -121
O=C(CN1C(=O)c2ccccc2S1(=O)=O)c1ccc2c(c1)OCCO2	none
CCOC(=O)N1CCC(=NNc2nc3ccccc3s2)CC1	aSyn UTR act -112
Cc1ccc2cc(C#N)c(NCc3ccco3)nc2c1	aSyn UTR act -67.2
CCN(CC)C(=O)CCc1nnc(Cc2cccc(C(F)(F)F)c2)o1	aSyn UTR act -177
CCOc1ccc2nc(N3CCCC(C(=O)NC4CCCC4)C3)sc2c1 (configuration not stated)	aSyn UTR act -70
Cc1ccc(Nc2nc(-c3ccncc3)cs2)cc1	aSyn UTR act -331.1
Cc1cc(C(=O)CN2CCC(C)CC2)c(C)n1-c1ccc(F)cc1	aSyn UTR act -97
COc1ccc(OCc2cc(C(=O)N3CCSCC3)no2)c(Cl)c1	aSyn UTR act -108
CC(C)n1nnc(-c2ccc(OCc3ccccc3F)cc2)n1	aSyn UTR act -99.7
CC1=NN(c2ccc(C(=O)O)cc2)C(=O)/C1=C/c1ccc(-c2ccccc2F)o1	aSyn UTR act -88
O=C(Nc1nnc(/C=C/c2ccccc2)s1)c1ccco1	aSyn UTR act -83
COc1cc2c(cc1NC(=O)CSc1nccn1C)oc1ccccc12	aSyn UTR act -229
O=C(Nc1cccc(-c2nnc(-c3ccccc3)o2)c1)C1CC1	aSyn UTR act -89
CCN(CC)S(=O)(=O)c1cccc(C(=O)Nc2cccc(C)c2)c1	aSyn UTR act -124
CN(C)/C=C1\Oc2ccc3ccccc3c2C1=O	aSyn UTR act -116
Cn1c2ccccc2c(=O)c2ccc(-c3ccc4c(c3)OCO4)cc21	aSyn UTR act -145
Cc1ccc(Nc2nc(-c3cccnc3)nc3ccccc23)cc1	aSyn UTR act -95
O=C(Nc1ccc(Cl)cc1)OCc1ccccn1	aSyn UTR act -134
CC(C)CCNc1nc(N)c([N+](=O)[O-])c(NCC2CCCO2)n1 (configuration not stated)	none
COc1ccccc1C(=O)Nc1nc2cc3c(cc2s1)OCO3	aSyn UTR act -122
O=C(Cn1nc(C(=O)O)c2ccccc2c1=O)Nc1nc(-c2ccccc2)cs1	aSyn UTR act -71
CC(C)(C)C(=O)NC(=S)NCCc1ccccc1	aSyn UTR act -92
O=C1C2C3C=CC(C3)C2C(=O)N1/N=C/c1cn(Cc2ccccc2)c2ccccc12 (configuration not stated)	none
Cc1ccc(NC(=O)Nc2cccc(C)n2)c(C)c1	aSyn UTR act -104
Clc1ccccc1-c1nnc(-c2ccc3c(c2)OCO3)o1	aSyn UTR act -82
Oc1cccc2c3c(oc12)CCCC3	none
Cc1cc(C(=O)CNCc2ccco2)c(C)n1-c1ccc(F)cc1	aSyn UTR act -106
Cc1cc(NC(=O)CSc2nc3c(C)cccc3cc2C#N)no1	aSyn UTR act -209
C/C(=N\NC(=O)c1ccccc1)c1ccc2c(c1)OCO2	aSyn UTR act -118
Cc1ccc(Cl)c(NC(=O)CCl)c1Cl	aSyn UTR act -87
Cc1ccccc1C(=O)NC1CCCCCCC1	aSyn UTR act -148
CCCCC(=O)Nc1cnc(NC(=O)c2cccs2)cc1C	aSyn UTR act -127.1
O=c1[nH]c(Cc2cccs2)nc2scc(-c3ccc(Cl)cc3)c12	aSyn UTR act -77
CC(Cc1cccs1)NC(=O)Nc1ccc(Cl)c(Cl)c1 (configuration not stated)	aSyn UTR act -89.6
O=C(Nc1nc2ccc(F)cc2s1)c1ccc(N2CCCC2=O)cc1	aSyn UTR act -155
N/C(=N\NC(=O)c1ccc(Cl)cc1)c1cnccn1	aSyn UTR act -67
Cc1c(C(=O)Nc2cccnc2)oc2ccc(Br)cc12	aSyn UTR act -246
CC[n+]1c(/C=C2\Sc3ccccc3N2C)ccc2cccc(C)c21	none
CCOC(=O)C(=Cc1ccc(OCc2ccc([N+](=O)[O-])cc2)c(OC)c1)C(=O)OCC	aSyn UTR act -267
N#C/C(=C\c1cccs1)Sc1nc2ccccc2s1	aSyn UTR act -68
COc1ccc(-c2csc(NC(=O)CSc3n[nH]c(C)n3)n2)cc1	aSyn UTR act -104
O=C(N/N=C/c1sc2ccccc2c1O)c1ccccc1	none
COc1ccc(S(=O)(=O)N2Cc3ccccc3CC2C(=O)Nc2nccs2)cc1OC (configuration not stated)	aSyn UTR act -149.5
CCOC(=O)C(C)N1C(=O)S/C(=C/c2cc(C)n(-c3ccccn3)c2C)C1=O (configuration not stated)	aSyn UTR act -143
CS/C(N)=N/N=C/c1ccc2c(c1)OCO2	aSyn UTR act -119
CCN(CC)C(=O)CCCSc1nnc(Nc2ccccc2F)s1	aSyn UTR act -75
Cc1nccc(-c2cc(-c3ccc(Cl)cc3Cl)no2)n1	aSyn UTR act -135
Cc1cc2ccccn2c1C(=O)Nc1cccc(Cl)c1	aSyn UTR act -113
C=CCSc1nnc2nc3[nH]c4c(C)cccc4c3nn12	aSyn UTR act -75
Cn1cc(Cl)c(C(=O)OCC(=O)Nc2nc(-c3ccc(Br)cc3)cs2)n1	aSyn UTR act -110
Cc1c(C)c2ccc(OCC(=O)Nc3nccs3)cc2oc1=O	none
CCCCOC(=O)Nc1ccc(C(N)=O)cc1	aSyn UTR act -94
CCCCSc1nc(C)cc(SCC(=O)N/N=C/c2cccc(OC)c2O)n1	none
CCOc1cc(/C=C2/NC(=S)NC2=O)ccc1OCc1ccc([N+](=O)[O-])cc1	none
Cc1ccc(NC(=S)NC2CCCC2)cc1C	aSyn UTR act -128
Cc1ccc(C(=O)Nc2sc(C)c(-c3ccccc3)c2C(N)=O)cc1[N+](=O)[O-]	aSyn UTR act -81
CCCOc1ccccc1/C=C(\C#N)C(=O)Nc1cccnc1	aSyn UTR act -85
CCOC(=O)C1(Cc2cccc(Cl)c2)CCCN(C(=O)CN2C(=O)CSC2=O)C1 (configuration not stated)	aSyn UTR act -75
O/N=C/c1ccc(OCc2ccccc2)c(Br)c1	aSyn UTR act -142
O=C(c1cccs1)N(CCN1CCCCC1)CC1CCCN(C2CCCC2)C1 (configuration not stated)	aSyn UTR act -113
S=C(NCc1ccccn1)Nc1ccc(Br)cc1Cl	aSyn UTR act -143.2
O=C(NNc1nc(-c2ccc(F)cc2)cs1)c1ccccc1	none
CCOC(=O)c1csc(Nc2nc3ccc(F)cc3s2)n1	aSyn UTR act -81.6
Cn1c(CNc2ccccc2O)nc2ccccc21	aSyn UTR act -154
Cc1ccc(OCCn2cnc3ccccc3c2=O)c([N+](=O)[O-])c1	aSyn UTR act -157.0
O=C(O)c1ccc(Cn2nnc3sc4c(c3c2=O)CCCC4)cc1	aSyn UTR act -151
COc1ccc(NC(=O)c2cc(C3CC3)on2)c(OC)c1	aSyn UTR act -199.7
CCOC(=O)c1[nH]c2ccccc2c1NC(=S)Nc1ccccc1	aSyn UTR act -70
O=C(c1cc(-c2ccc3c(c2)OCO3)on1)N1CCCCC1	none
COc1ccc(C(=O)N/C(N)=N/c2nc3ccccc3o2)cc1	aSyn UTR act -216
